# Laboratory results: the supplement of paper PMC8728848
# About 410 targets per protein were measured; listed, in parts, are those with the strongest signals and a random draw of the rest.
# What was measured:
# Assay in all cases: glycan array binding signal (z-score within array); higher = stronger binding
# Settings in all cases: glycan notation: IUPAC condensed, linker removed
# [1] = target: Fuc(a1-2)Gal(b1-3)GalNAc(b1-4)[Neu5Ac(a2-3)]Gal(b1-4)Glc
# Summary of the method: (§1)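 From the Consortium for Functional Glycomics database, 3228 arrays were curated, keeping only those whose protein sequence was available. Binding is given as a within-array Z-score averaged across arrays sharing a protein sequence and across linkers. Negative Z-scores can be read as non-binding.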
# [2] = target: Fuc(a1-2)Gal(b1-3)GlcNAc6S
# Summary of the method: as §1
# [3] = target: Fuc(a1-2)[Gal(a1-3)]Gal(b1-3)GlcNAc
# Summary of the method: as §1
# [4] = target: Fuc(a1-2)[Gal(a1-3)]Gal(b1-3)GlcNAc(b1-2)Man(a1-3)[Fuc(a1-2)[Gal(a1-3)]Gal(b1-3)GlcNAc(b1-2)Man(a1-6)]Man(b1-4)GlcNAc(b1-4)[Fuc(a1-6)]GlcNAc
# Summary of the method: as §1
# [5] = target: Fuc(a1-2)[GalNAc(a1-3)]Gal(b1-3)GlcNAc(b1-6)GalNAc
# Summary of the method: as §1
# [6] = target: Fuc(a1-2)[GalNAc(a1-3)]Gal(b1-4)Glc
# Summary of the method: as §1
# [7] = target: Fuc(a1-3)[Gal(b1-4)]GlcNAc(b1-6)[Gal(b1-3)GlcNAc(b1-3)]Gal(b1-4)Glc
# Summary of the method: as §1
# [8] = target: Fuc(a1-3)[Gal3S(b1-4)]Glc
# Summary of the method: as §1
# Fuc(a1-4)GlcNAc = target: Fuc(a1-4)GlcNAc
# Summary of the method: as §1
# Gal(a1-3)Gal(b1-3)GlcNAc = target: Gal(a1-3)Gal(b1-3)GlcNAc
# Summary of the method: as §1
# [9] = target: Gal(a1-3)Gal(b1-3)[Fuc(a1-4)]GlcNAc(b1-2)Man(a1-3)[Gal(a1-3)Gal(b1-3)[Fuc(a1-4)]GlcNAc(b1-2)Man(a1-6)]Man(b1-4)GlcNAc(b1-4)GlcNAc
# Summary of the method: as §1
# [10] = target: Gal(a1-3)Gal(b1-4)[Fuc(a1-3)]GlcNAc
# Summary of the method: as §1
# [11] = target: Gal(a1-3)Gal(b1-4)[Fuc(a1-3)]GlcNAc(b1-2)Man(a1-3)[Gal(a1-3)Gal(b1-4)[Fuc(a1-3)]GlcNAc(b1-2)Man(a1-6)]Man(b1-4)GlcNAc(b1-4)GlcNAc
# Summary of the method: as §1
# [12] = target: Gal(b1-3)[Fuc(a1-4)]GlcNAc(b1-2)Man(a1-3)[Gal(b1-3)[Fuc(a1-4)]GlcNAc(b1-2)Man(a1-6)]Man(b1-4)GlcNAc(b1-4)[Fuc(a1-6)]GlcNAc
# Summary of the method: as §1
# [13] = target: Gal(b1-4)GlcNAc(b1-2)Man(a1-6)Man(b1-4)GlcNAc(b1-4)GlcNAc
# Summary of the method: as §1
# [14] = target: Gal(b1-4)GlcNAc(b1-3)Gal(b1-4)GlcNAc
# Summary of the method: as §1
# [15] = target: Gal(b1-4)GlcNAc(b1-3)Gal(b1-4)GlcNAc(b1-2)[Gal(b1-4)GlcNAc(b1-3)Gal(b1-4)GlcNAc(b1-6)]Man(a1-6)[Gal(b1-4)GlcNAc(b1-3)Gal(b1-4)GlcNAc(b1-2)Man(a1-3)]Man(b1-4)GlcNAc(b1-4)[Fuc(a1-6)]GlcNAc
# Summary of the method: as §1
# [16] = target: Gal(b1-4)GlcNAc(b1-3)Gal(b1-4)GlcNAc(b1-3)Gal(b1-4)GlcNAc(b1-3)Gal(b1-4)GlcNAc(b1-3)Gal(b1-4)GlcNAc(b1-2)[Gal(b1-4)GlcNAc(b1-3)Gal(b1-4)GlcNAc(b1-3)Gal(b1-4)GlcNAc(b1-3)Gal(b1-4)GlcNAc(b1-3)Gal(b1-4)GlcNAc(b1-6)]Man(a1-6)[Gal(b1-4)GlcNAc(b1-3)Gal(b1-4)GlcNAc(b1-3)Gal(b1-4)GlcNAc(b1-3)Gal(b1-4)GlcNAc(b1-3)Gal(b1-4)GlcNAc(b1-2)Man(a1-3)]Man(b1-4)GlcNAc(b1-4)[Fuc(a1-6)]GlcNAc
# Summary of the method: as §1
# [17] = target: Gal(b1-4)GlcNAc(b1-6)Gal(b1-4)GlcNAc
# Summary of the method: as §1
# [18] = target: Gal3S(b1-4)[Fuc(a1-3)]Glc6S
# Summary of the method: as §1
# GalNAc(a1-3)Gal = target: GalNAc(a1-3)Gal
# Summary of the method: as §1
# [19] = target: GalNAc(a1-3)GalNAc(b1-3)Gal(a1-4)Gal(b1-4)GlcNAc
# Summary of the method: as §1
# [20] = target: GalNAc(b1-4)GlcNAc(b1-2)Man
# Summary of the method: as §1
# [21] = target: GalNAc(b1-4)GlcNAc(b1-2)Man(a1-3)[GalNAc(b1-4)GlcNAc(b1-2)Man(a1-6)]Man(b1-4)GlcNAc(b1-4)GlcNAc
# Summary of the method: as §1
# [22] = target: Glc(a1-4)Glc(a1-4)Glc(a1-4)Glc
# Summary of the method: as §1
# [23] = target: GlcNAc(a1-4)Gal(b1-4)GlcNAc
# Summary of the method: as §1
# [24] = target: GlcNAc(a1-4)Gal(b1-4)GlcNAc(b1-3)Gal(b1-4)[Fuc(a1-3)]GlcNAc(b1-3)Gal(b1-4)[Fuc(a1-3)]GlcNAc
# Summary of the method: as §1
# [25] = target: GlcNAc(b1-2)Man(a1-3)[GlcNAc(b1-2)Man(a1-6)]Man(b1-4)GlcNAc(b1-4)GlcNAc
# Summary of the method: as §1
binder,measurement,setting,value
LF82 (Escherichia coli) (protein) ADWGPCRTASGDPFIFVTSFTKNIQNPTDNVTGQTYPDFYQWALGDKYSGVCECPSPNPTEARPTLYKTESTLAAGHNSTYFKITNNLEVSTRVYIANVGNVQVPFINKSNSQPGRECDQPTFGWTTGSKGQLSLYIAKPFVGEQNIPQTIIVSVFGTKKENVYSSVPISQVLLSGKVTVTQGCELAAGTSLDIDFGEYQAHDFKGRTGQPPQNVQKIQKELTFNCTNISDGVHIYLSLEGTPNAAYPSAISLGNADVGAVIEDGKGNILKPNDSNSLLEMNPGSLYEYVKRKVTTTITAYPVSTTGKLPAAGDYSGVATMHVELDGGGGGGGGGGATTDLGAKGTLKFSLKISQGHHHHHH,glycan array binding signal (z-score),[1],3.03
same,glycan array binding signal (z-score),[2],2.87
same,glycan array binding signal (z-score),[3],-0.338
same,glycan array binding signal (z-score),[4],3.84
same,glycan array binding signal (z-score),[5],1.19
same,glycan array binding signal (z-score),[6],-0.933
same,glycan array binding signal (z-score),[7],-1.03
same,glycan array binding signal (z-score),[8],0.085
same,glycan array binding signal (z-score),Fuc(a1-4)GlcNAc,-0.348
same,glycan array binding signal (z-score),Gal(a1-3)Gal(b1-3)GlcNAc,-0.354
same,glycan array binding signal (z-score),[9],0.456
same,glycan array binding signal (z-score),[10],-1.48
same,glycan array binding signal (z-score),[11],1.79
same,glycan array binding signal (z-score),[12],0.378
same,glycan array binding signal (z-score),[13],4.95
same,glycan array binding signal (z-score),[14],-1.12
same,glycan array binding signal (z-score),[15],2.68
same,glycan array binding signal (z-score),[16],3.2
same,glycan array binding signal (z-score),[17],-0.202
same,glycan array binding signal (z-score),[18],-0.55
same,glycan array binding signal (z-score),GalNAc(a1-3)Gal,-0.316
same,glycan array binding signal (z-score),[19],-0.744
same,glycan array binding signal (z-score),[20],0.518
same,glycan array binding signal (z-score),[21],-0.272
same,glycan array binding signal (z-score),[22],1.21
same,glycan array binding signal (z-score),[23],2.49
same,glycan array binding signal (z-score),[24],3.63
same,glycan array binding signal (z-score),[25],-0.657
